# Experimental data published in PubChem BioAssay (NCI).
# Compounds without any hit were thinned out: in the full panel of roughly 79,000, 15% have a hit. A number with no mark means an inactive call. Calls of active or inactive are those of the source. Cut-off read from the data, not from the text of the source: active = growth inhibition above about 70%; inactive = the rest.
# Test: NCI Yeast Anticancer Drug Screen. Data for the sgs1 mgt1 strain (AID 161);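 note: 0% = growth of cultures given vehicle only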
# Details: S. cerevisiae sgs1 mgt1 strain, at 50.0 µM (retest, dose inferred, filed as 5.0), stronger effect = higher value
# Method in brief: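 This yeast growth screen uses a strain with defined DNA-repair lesions; compound-treated growth is compared with vehicle-treated growth.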
row,Structure (SMILES),growth inhibition
1,CCOP(=O)(OCC)C(Cc1ccccc1)N=C(c1ccccc1)c1ccccc1 (centres undefined),-1%
2,CCc1ncnc2cc(OCC3CO3)c(OC)cc12 (centres undefined),93% (active)
3,CCOC(=O)[C@H]1Nc2ccccc2C2c3ccccc3CC21 (some centres undefined),83% (active)
4,O=CNc1ccc2c(c1)C(=O)c1ccccc1-2,55%
5,CCOc1ccc2c(c1)c(CC(=O)O)cn2C,63%
6,OC1CSCCCSCCSCCCSC1,4%
7,N#Cc1c(N)[nH]c2ccc(Sc3ccccc3)cc12,40%
8,Cc1ccc(-c2ccc(Nc3c4ccccc4nc4ccccc34)cc2)cn1,75% (active)
9,c1ccc2c(c1)NC(NC1Nc3ccccc3N1)N2,66%
10,OC(COc1cccc2ccccc12)CN1CCOCC1 (centres undefined),71% (active)
11,CCC/C(Cl)=N\OC(=O)Nc1ccc(Br)cc1,99% (active)
12,COc1ccc(/C=C2\SC(=S)N(/C=C/c3nc4ccccc4[nH]c3=O)C2=O)cc1OC,57%
13,O=C(NNc1ccnc2cc(Cl)ccc12)/C(=C\c1ccccc1Cl)NC(=O)c1ccccc1,-37%
14,CSC1=NNC(SC)=NN1,100% (active)
15,Cc1c(C2=C(Br)C(=O)N(C)C2=O)c(=O)n(C)c(=O)n1C,5%
16,NCCNc1ccc(NCCN)c2c1C(=O)c1c(O)ccc(O)c1C2=O,77% (active)
17,Cn1c(=O)c(-c2ccccc2)c(N=[N+]=[N-])c2ccccc21,93% (active)
18,CCCCCCCCCCCCCCCCCCOCC(O)COP(=O)(O)OCC1OC(n2cc(F)c(=O)[nH]c2=O)CC1O (centres undefined),98% (active)
19,CCS(=O)(=O)c1ccc(/C=C/C=N/NC(=S)NCC(C)C)cc1,62%
20,CCC(=O)Oc1c(Cl)cc(Cl)c2ccccc12,49%

row,Structure (SMILES),growth inhibition
1,COc1cc2c3c(cccc3c1)C(=O)N(CCN(C)C)C2=O,23%
2,CN(C)c1ccc(C(C#N)=C(C#N)C#N)cc1,60%
3,O=C(CCCN1CCC2(CC1)CC(=O)N(N1CCCCCC1)C2=O)c1ccc(F)cc1,74% (active)
4,O=C1C2C(C(=O)N1c1ccc(OCc3ccccc3)cc1)C1c3ccccc3C2C2CCCCN21 (centres undefined),61%
5,CCN(CC)CCC(=O)c1ccc(Oc2ccc(F)cc2)cc1,66%
6,O=Nc1c(NO)ccc2nn(-c3ccccc3)nc12,99% (active)
7,CC(=O)SCCC[Si](C)(C)CCCSC(C)=O,63%
8,O=C(O)C1CCCCC1c1c2ccc(=O)c(O)c-2oc2c(O)c(O)ccc12 (centres undefined),80% (active)
9,Cc1ccc(NN(NC(=O)OC(C)C)C(=O)OC(C)C)cc1,19%
10,O=C1c2ccccc2C(=O)c2cc(CBr)ccc21,89% (active)
11,Cc1c(C(Cc2ccccc2N(C)C(=O)/C=C\C(=O)O)c2c[nH]c3ccccc23)c2ccccc2n1C (centres undefined),-16%
12,CC(C)/C(Cl)=N\OC(=O)Nc1ccc(F)cc1,86% (active)
13,O=C1OC(=O)C2CCCC3CCCC1C32 (centres undefined),10%
14,CCOC(=O)C(NC(=O)c1ccccc1)(N1CCN(c2cc3c(cc2F)c(=O)c(C(=O)O)cn3C2CC2)CC1)C(F)(F)F (centres undefined),-15%
15,COc1ccc(NC(=S)N/N=C(\c2ccccc2)c2ccccn2)cc1,91% (active)
16,C=CCC1=C(C)C(OC(=O)/C=C/c2ccccc2)CC1=O (centres undefined),39%
17,NNc1c(F)c(F)cc(F)c1F,23%
18,COP(=O)(OC)/C(=C\C1=CN(C(c2ccccc2)(c2ccccc2)c2ccccc2)CN1)NC=O,0%
19,COC(=O)c1cc(-c2ccc(C)cc2)[nH]c(=O)c1C#N,20%
